Compound activity from PubChem BioAssay.
Sm TGR inh = inhibitors of Schistosoma mansoni thioredoxin glutathione reductase | AID 485364 | Q962Y6 | hit rate 3% among 360,000 | Potency, µM (titrated, usually from 114 µM), for the others: at the highest dose activity change, negative = inhibition, most hits filed as inhibitors | purified TGR, DTNB reduction, TNB absorbance 405 nm; further: on the % scale 0 is the no-effect control and ±100 the full control effect; nearly all actives have a fitted effect of over 60% in size
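First, TGR (20 nM dispensed) and NADPH were mixed with compound. Second, a 15 min room-temperature incubation followed. Third, further NADPH and then DTNB were added to start the reaction. Finally, TNB absorbance was monitored kinetically.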
Pf growth 48h = inhibits P. falciparum growth in the first generation, 48 h; P. falciparum luciferase growth in erythrocytes, 48 h; Potency, µM (series often up to 28.7 µM), inactives show top-dose activity change, negative = inhibition, actives largely listed as inhibitors; hit rate 5.9% among 310,000; AID 504832; further: on the % scale 0 is the no-effect control and ±100 the full control effect
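Here the parasites carry a stable luciferase gene and grow inside erythrocytes in Albumax-based RPMI medium with compound for one erythrocytic cycle. Activity is scored as loss of luminescent signal.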
Pf growth 96h = P. falciparum growth inhibition at 96 hour, primary screen for plastid delayed-death inhibitors; P. falciparum luciferase reporter growth, 96 h; Potency, µM (top dose mostly 28.7 µM), without a hit: top-dose activity change, negative = inhibition, usual class: inhibitors; hit rate 6.9% among 320,000; AID 504834; further: on the % scale 0 is the no-effect control and ±100 the full control effect
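Parasite growth measured via integrated firefly luciferase reporter in P. falciparum. Infected erythrocytes at 2% hematocrit, 0.05% parasitemia final were treated 96 hours at 37 C under 5% CO2, and luminescence was read.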
SARS PLP yeast = inhibitors of SARS-CoV papain-like protease in yeast; hit rate 0.19% among 330,000; S. cerevisiae expressing SARS-CoV PLpro, growth rescue; Potency, µM (series often up to 32.9 µM), for the others: at the highest dose activity, positive = growth rescue, hits mostly activators; AID 485353; calls by dose curve; further: 0% is about no effect; nearly all actives have a fitted effect of over 55% in size
Starred values were filed as active, the others as inactive; u = inconclusive; x = not tested or not shown; [ ] = remark or other dose. Only some compounds are listed: those with a hit (about 12% of all), similar ones and a draw of the others. Unless noted, the call rests on the fitted dose curve; in most records, active means well fitted curve in the direction sought with a large enough effect; inconclusive means small, poorly fitted or top-dose-only effect, or another doubt; inactive means no such curve, though single readings can be large; an effect the other way counts as inactive or inconclusive. Potency means the concentration at half of the fitted maximal effect.

SMILES	Sm TGR inh	Pf growth 48h	Pf growth 96h	SARS PLP yeast
CCOc1cc(N2CCOCC2)c(OCC)cc1NC(=O)Cc1ccccc1	-23.3%	u	u	0.9%
Cc1ccc(CN(C(=O)COc2ccc(Cl)cc2)c2ccccn2)o1	-33.0%	x	x	x
CC(C)c1ncc([N+](=O)[O-])n1C	x	-2.2%	-0.1%	x
Cc1ccc(/C=C/C(=O)OCC(=O)NC(C)c2ccccc2)o1 (stereo unspecified)	35.5µM*	-9.9%	-19.7%	-11.1%
CCNC(C(=O)c1c[nH]c2c(CC)cccc12)c1ccccc1 (stereo unspecified)	-18.6%	u	u	0.1%
CCOC(=O)C1CCN(c2c(NCCCN3CCCCC3)c(=O)c2=O)CC1	-3.5%	-5.9%	18.8%	1.6%
CCOc1ccc2[nH]cc(C(=O)NCCc3ccccc3)c(=O)c2c1	91.6%	-5.6%	u	3.2%
O=C(O)CCC(=O)Nc1ccc(Cc2ccc(NC(=O)CCC(=O)O)c(O)c2)cc1O	1.4%	x	x	5.9%
CC(=O)Nc1ccc(NC(=O)C(Cc2ccccc2)NC(=O)C2CCC(C)CC2)cc1 (stereo unspecified)	4.1%	3.3%	0.329µM*	18.6%
Cc1ccc(NC2=C(Cl)C(=O)OC2OC(C)C)cc1 (stereo unspecified)	1.6%	2.4%	13.1µM*	-7.7%
O=C(C1CCN(S(=O)(=O)c2ccc(Cl)cc2)CC1)N1CCOCC1	-0.2%	x	3.5%	23.7%
COc1ccc(CCNC(=O)Cn2nc(-c3ccc(Cl)cc3)ccc2=O)cc1OC	0.3%	x	x	x
COc1cccc(C2=NOC(C(=O)N3CCOCC3)C2)c1 (stereo unspecified)	0.9%	159.5%	1.65µM*	0.2%
CCOc1ccccc1N1CCN(C(=O)C(F)(F)F)CC1	-3.8%	x	0.2%	-2.2%
CCOc1ccc(CN(C(=O)/C=C/c2ccco2)C2CCS(=O)(=O)C2)cc1 (stereo unspecified)	4.47µM*	10.8%	9.3%	2.4%
COc1ccc(-c2nn(C)c3sc(C(=O)N4CCN(c5cccc(C)c5C)CC4)cc23)cc1OC	25.1µM*	x	x	x
Cc1cc(SCC(=O)NC(=O)NCc2ccco2)nc2ccccc12	39.8µM*	13.5%	16.0%	-3.7%
CCOC(=O)N1CCN(c2c(NCC3CCN(Cc4cccc(C)c4)CC3)c(=O)c2=O)CC1	-0.4%	8.0%	6.57µM*	0.7%
Cc1cc(CN2CCN(CC(=O)Nc3cc(C(F)(F)F)ccc3-n3cncn3)CC2)no1	-29.7%	10.4µM*	4.15µM*	1.3%
CCC1CCc2nc3sc(C(=O)Nc4cccc(C(F)(F)F)c4)c(N)c3cc2C1 (stereo unspecified)	-13.6%	x	x	x
COc1ccc(N2CCN(S(=O)(=O)c3ccc4c(c3)C(C(C)C)C(=O)N4)CC2)cc1 (stereo unspecified)	-14.3%	x	x	x
Cn1c(-c2ccc(F)cc2)cnc1NCc1cc2c(cc1[N+](=O)[O-])OCO2	-3.6%	11.7µM*	40.0%	-15.7%
CC1(C)Cc2nc3oc4c(=O)n(CC(=O)Nc5ccccc5)cnc4c3cc2CO1	3.4%	0.0%	-4.1%	5.9%
COc1cc(Cl)c(C)cc1NC(=O)Cn1ncc2c(=O)oc3ccccc3c21	-1.8%	x	x	x
COc1cccc(C(=O)N(Cc2cc3cc(C)ccc3[nH]c2=O)CC2CCCO2)c1 (stereo unspecified)	2.7%	9.28µM*	x	-0.3%
SMILES	Sm TGR inh	Pf growth 48h	Pf growth 96h	SARS PLP yeast
N=c1n(Cc2ccccc2)c2ccccc2n1CC(O)c1ccccc1 (stereo unspecified)	4.4%	2.08µM*	2.33µM*	-21.2%
O=C(NNC(=O)c1ccc(Br)s1)c1ccc(F)c(S(=O)(=O)N2CCOCC2)c1	3.1%	-12.1%	10.4µM*	1.4%
COc1cc(/C=N/N2C(C)CCCC2C)cc(Br)c1O (stereo unspecified)	-7.1%	-18.8%	-0.4%	4.3%
CC(=NCC1CCCO1)c1c(O)n(C)c(=O)n(C)c1=O (stereo unspecified)	-2.8%	3.2%	14.7µM*	0.1%
CCN(c1ccccc1)S(=O)(=O)c1ccc(OC)c(NC(=O)Cc2ccc(F)cc2)c1	-10.1%	u	10.4µM*	4.7%
COC(=O)C(Cc1ccccc1)NC(=O)CNC(=O)c1ccccc1OC (stereo unspecified)	4.3%	16.3%	15.7%	-18.9%
COc1ccc(CCn2c(-c3ccco3)nc3nc4ccccc4nc32)cc1	50.1µM*	u	6.0%	-7.3%
COc1cc(C(=O)NCCCN2CCCC2=O)ccc1OCc1ccc(Cl)cc1Cl	-0.7%	10.4µM*	u	-1.4%
COc1ccc(CN(C(=O)/C=C/c2ccco2)C2CCS(=O)(=O)C2)cc1 (stereo unspecified)	2µM*	13.5%	-0.7%	0.1%
COc1ccc2sc(N(CCCN(C)C)C(=O)c3ccc(C(=O)c4ccccc4)cc3)nc2c1	-6.8%	13.1µM*	u	-3.8%
CN(CC(=O)Nc1ccccc1Cl)C(=O)COC(=O)C1=COCCO1	-2.3%	9.3%	52.0%	-15.0%
